Assay results published in PubChem BioAssay AID588475 (Sanford-Burnham Center for Chemical Genomics, 2011).
About 2,100 (0.6%) of roughly 350,000 compounds were called active.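 Rule for the calls: active = inhibition of the ligand-induced calcium signal above about 50% at the single tested concentration (limit read from the data); inactive = the rest.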 The full list was thinned out, with actives kept by preference.

Test: antagonists of CRF-BP/CRF-R2 complex, primary screen, cell-based, HEK293, calcium dye fluorescence, uHTS (AID 588475)
Conditions: CRF-induced calcium fluorescence, at 11.8 µM, active compounds read high

inhibition, active:
Cc1nc2c(C(=O)NCc3ccc4c(c3)OCO4)c[nH]n2c(=O)c1Cc1ccccc1F 53.2%, Cn1nnc2cc(C(=O)NCCC3=CCCCC3)ccc21 69%, Cc1nn2c3ccccc3nc2n(C)c1=O 83.2%, Clc1ccc(Cl)c(Oc2ccc(Oc3nc(Cl)ccc3Cl)cc2)n1 55.5%, CCCCOC(=O)c1ccc(NC(c2ccc(C)cc2)P(=O)(OC)OC)cc1 (configuration not stated) 102%, O=C1c2cccc3c([N+](=O)[O-])ccc(c23)C(=O)N1CC1CCCO1 (configuration not stated) 87.2%, Cc1ccccc1N1CCN(C2CCCN(C(=O)c3cn4c(C)cccc4n3)C2)CC1 (configuration not stated) 53.6%, CCOC(=O)C(CC)/C(C)=N\NC(=O)c1cccc(C)c1 (configuration not stated) 89%, CCC(C)[C@H](NC(=O)N1CCn2c1nc1ccccc12)C(=O)NCc1ccc(OC)cc1 (some centres not stated) 52.2%, COc1cccc(NC(=O)c2cc(S(=O)(=O)N3CCc4ccccc43)cn2C)c1 82.7%, COc1cc(C2C(C#N)=C(N)Oc3n[nH]c(-c4ccccn4)c32)cc(OC)c1OC (configuration not stated) 52.2%, O=C(CC1N=C2c3ccccc3N=C(SCc3ccccc3Cl)N2C1=O)NCc1ccco1 (configuration not stated) 89.4%, COC(=O)c1ccc(OC(=O)c2nn(C)cc2Cl)c(OC)c1 90.2%, Cc1cc(OCCCC(=O)Nc2cc(S(=O)(=O)N3CCOCC3)ccc2N2CCOCC2)ccc1Cl 62.5%, Cc1cccc(CSc2nc3c(c(=O)n2C)SCC3)c1 59.8%, CC(C)c1ccc2c(c1)c(SC(C)(C)C)c(CC(C)(C)C(=O)O)n2Cc1ccc(Cl)cc1 54.3%, Cc1ccnc(N2CCCC(C(=O)NC3CC3)C2)n1 (configuration not stated) 50.4%, Cc1ccc(C(=O)Nc2ccccc2C(=O)NC2CCCCC2)cc1S(=O)(=O)N1CCOCC1 72.2%

inhibition, inactive:
O=C(Nc1ccc(S(=O)(=O)Nc2nccs2)cc1)c1cccc(S(=O)(=O)N2CCOCC2)c1 -0.01%, CCc1nn(CC(=O)N2CCN(c3cc(C)ccc3C)CC2)c(=O)c2cc3occc3n12 3.13%, CC(C)=N/N=C1/NC(=O)C(Cc2ccccc2)S1 (configuration not stated) 2.42%, CC(=O)Nc1ccc(NC(=O)[C@@H](NC(=O)c2cccc(C)c2)C(C)C)cc1 4.4%, Cc1c(OC(C)C(=O)NCC2CCC(C(=O)O)CC2)ccc2c1oc(=O)c1ccccc12 (configuration not stated) 4.13%, Cc1onc(-c2c(F)cccc2Cl)c1C(=O)N(C)CC(=O)Nc1cccc(F)c1 5.08%, Nc1ncnc2c1ncn2[C@@H]1O[C@H](CNS(=O)(=O)c2ccc(-c3ccno3)s2)[C@@H](O)[C@H]1O 3.06%, CC(C)OP(=O)(OC(C)C)C(Nc1ccccc1)c1cccc([N+](=O)[O-])c1 (configuration not stated) -23.4%, Cc1nn(-c2ccccc2)c(C)c1/C=C/C(=O)OC(C)C(N)=O (configuration not stated) 23.7%, CS(=O)(=O)C1=NN2C(=N)/C(=C\c3ccc(OCCOc4ccccc4)cc3)C(=O)N=C2S1 26.8%, CCNC(=O)NNC(=O)C1CC(c2cccs2)=NO1 (configuration not stated) 0.63%, CN(C)S(=O)(=O)c1ccc(C(=O)NCC(C)(C)N2CCOCC2)cc1 15.6%, Cc1ccc(C)c(NC(=O)COC(=O)CSc2ccccc2)c1 6.02%, COc1ccc2[nH]c(=O)c(CN(Cc3cccnc3)S(=O)(=O)c3ccccc3F)cc2c1 -7.64%, CCCC(=O)Nc1cc(OCC)c(NC(=O)NC2CCCCC2)cc1OCC 15.3%, Cc1c(C(=O)OCC(=O)N(CCC#N)c2ccccc2)oc2c1ccc1ccccc12 -18.4%, Cc1cc([N+](=O)[O-])ccc1NCc1cccc([N+](=O)[O-])c1 34.2%, O=C(CCCn1c(=O)c2sccc2n(CC(=O)NCC2CCCO2)c1=O)NCc1ccco1 (configuration not stated) -17.3%, Cc1cnc(C(=O)N2CCCC(N3CCN(c4ccccc4F)CC3)C2)cn1 (configuration not stated) 14.5%, CC1CN/C(=C\C(=O)c2ccc(Br)cc2)C(=O)N1 (configuration not stated) 12.3%, COCCNC(=O)c1ccc(-n2c(SCc3cccnc3)nc3ccccc3c2=O)cc1 -8.33%, Cc1cc2c(cc1C)NC(c1ccccn1)C1=C(CC(C)(C)CC1=O)N2 (configuration not stated) 7.43%, CC1(C)C/C(=N/Nc2ccc([N+](=O)[O-])cc2[N+](=O)[O-])C(C)(C)O1 -6.77%, CSc1nnc(-c2ccc(C(F)(F)F)cn2)o1 4.97%, Cc1ccc(NS(=O)(=O)c2ccc(C(C)C)cc2)cc1S(=O)(=O)N1CCOCC1 -10.7%, COCCN1CCn2c(nc3cc(NS(C)(=O)=O)ccc32)C1 -7.04%, CN(c1ccc(C(=O)NCCC2=CCCCC2)cc1)S(C)(=O)=O 3.31%, COc1ccc(CCNC(=O)COC(=O)c2ncc(Cl)c(Cl)c2Cl)cc1OC -0.24%, Cc1ccc(C(=O)c2coc3ccc(O)c(CN(C)C)c23)cc1 -15.4%, Cc1ccccc1-c1cc(C(=O)NCc2cccs2)n(CC2CC(c3cccnc3)=NO2)n1 (configuration not stated) 9.77%, NC(N)=N/N=C/c1ccc(OCc2ccc(Cl)cc2Cl)cc1 -68.7%, COc1ccc(C(=O)NC(=S)Nc2ccc(Cl)cn2)cc1OC -25.3%, O=C(CN(c1cccc(Cl)c1)S(=O)(=O)c1ccccc1)NN=C1CCCC1 -7.21%, O=C(CSc1nnc(CNC(=O)c2ccc(F)cc2)o1)Nc1ccc2c(c1)OCO2 -5.95%, COc1ccc(CCNC(=O)C2CCN(c3nn4c(=O)cc(C)nc4s3)CC2)cc1OC -3.66%, O=C(CSc1nnnn1-c1ccc(O)cc1)c1ccc(F)cc1 4.96%, Cn1c(-c2ccc(C(=O)c3ccccc3)s2)nc2ccccc21 6.07%, CC(=O)n1cc([C@H]2C=C(C(=O)N3CCOCC3)O[C@@H](OCc3ccc(CO)cc3)C2)c2ccccc21 -5.43%, CCCNS(=O)(=O)c1ccc(CCC(=O)N2CCCC2)cc1 0.99%, COc1cc(-c2nnc(NC(=O)C3=COCCO3)o2)cc(OC)c1OC -9.37%, CCOc1ccc(N(CC(=O)Nc2ccccc2F)S(=O)(=O)c2c(C)[nH]c(=O)[nH]c2=O)cc1 -6.15%, O=S(=O)(Nc1cc(Cl)ccc1N1CCOCC1)c1ccccc1Cl 3.16%, CN1CN(C)c2ccc([N+](=O)[O-])c3cccc1c23 4.39%, O=C1c2ccccc2C2=Nc3ccccc3SC(c3ccccc3F)C12 (configuration not stated) -94.9%, CC(C)CCOc1ccc(C(=O)Nc2cc(S(=O)(=O)N3CCOCC3)ccc2N2CCOCC2)cc1 19.1%, CN(C(=O)CCNC(=O)Cn1ccc2ccccc2c1=O)c1ccc(Br)cc1 1.39%, Nc1nc(SCC(=O)Nc2cc(C(F)(F)F)ccc2Cl)[nH]c(=O)c1NC(=O)c1ccco1 0.81%, CC1C(=O)Nc2ccccc2N1C(=O)c1ccc(F)cc1F (configuration not stated) 16%, COCC(C)n1c(SCC(=O)NC2CCCCC2C)nc2ccccc2c1=O (configuration not stated) 6.09%, COc1ccc(CCNC(=O)c2nnc(CS(=O)(=O)c3ccccc3)o2)cc1OC -36.1%, Cc1ccc(S(=O)(=O)NC(=O)c2cccc(C)c2)cc1 -9.88%, CN1CCN(C(=O)c2cnn(-c3ccccc3)c2NC(=O)c2ccc([N+](=O)[O-])cc2)CC1 1.78%, COc1ccc(S(=O)(=O)N2CCc3ccccc32)cc1C(=O)Nc1cc(S(C)(=O)=O)ccc1Cl 2.64%, Cc1ccsc1/C=N/NC(=O)Cc1cc(=O)[nH][nH]1 14.1%, COc1cccc(OC)c1C(=O)N1CCN(Cc2ccccc2F)CC1 24.1%, Cc1cc(-c2nnc(SCC(=O)Nc3ccc(S(N)(=O)=O)cc3)n2N)n[nH]1 9.63%, COc1ccc(Cn2c(O)c(/C=C3/C=CC=N3)c(=O)[nH]c2=O)cc1 0.93%, CC1CC(C)CN(C(=O)C2CC(=O)N(c3ccc(F)cc3)C2)C1 (configuration not stated) -0.72%, CCc1nn(CC(=O)N2CCN(CC)CC2)c(=O)c2cccn12 -5.15%, O=C(Nc1cc(-c2ccccc2)nn1-c1ccccc1F)c1ccc([N+](=O)[O-])cc1 -5.97%, O=C1/C(=C/c2ccc(F)cc2)SC(=S)N1CCCC(=O)N1CCCCC1CCO (configuration not stated) -17.3%, CCCOc1ccc(CNC(=O)C2CCN(c3nn4c(=O)cc(C)nc4s3)CC2)cc1 4.13%, COc1cc(OC)cc(-c2c(C#Cc3ccsc3)c3cc(-c4ccc(SC)cc4)ccc3n2C)c1 1.84%, CCCOc1cccc(C(=O)Nc2nnn(CCC)n2)c1 -20.2%, CCn1cc(/C=C2/SC(=S)NC2=O)c(C)n1 13.4%, Cc1cc(C)nc(NC2=NCC(=O)N2c2ccc(Cl)cc2)n1 10.7%, CCCc1nc(SCC(=O)Nc2ccccc2OC)c2c(=O)n(C)c(=O)n(C)c2n1 -6.56%, CCc1ccc(CN(C)C(C)C(=O)Nc2ccc(S(=O)(=O)N3CCCC3)cc2)cc1 (configuration not stated) -10.1%, COc1cc(C2C(C(=O)Nc3ccc(F)cc3)=C(C)Nc3nc(CCCO)nn32)cc(OC)c1OC (configuration not stated) 5.65%, CCCN(CCc1ccccc1)C1CCc2c(O)cccc2C1 (configuration not stated) -13%, COc1cccc(CNC(=O)CCN2C(=S)NC(C)(C)CC2C)c1 (configuration not stated) 3.81%, Cc1cc(=O)oc2c(C(=O)c3ccccc3)c(OCC(N)=O)ccc12 21.9%, CCOC(=O)C1=NNC2(c3ccc(Cl)cc3)C(=O)N(c3cc(C)cc(C)c3)C(=O)C12 (configuration not stated) 17.3%, CCOC(=O)CN1CCC(c2ccccc2)CC1 -2.05%
